Assay results published in the supplement of paper PMC6555819.

Tested on: PPARg:RXRa 90nM:30nM, anti-RXR (NR concentration 90 nM, RXRa partner concentration 30 nM)
Experiment: PBM binding z-score (relative to random genomic background probes); higher = stronger binding; sequences stand for … in GC…GCGATTGACAGCGTAGAATGAAGG
Procedure, shortened: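 Custom Agilent 4×180K protein-binding microarrays carried double-stranded probes. Their 34-nt variable regions held direct-repeat seeds, single-nucleotide variants, half-site ablations and random human genomic background sequences. Arrays were incubated 1 h with ligand-free nuclear receptor dimers in PBS pH 7.4, 2% milk, 0.02% Triton X-100, 1 mM DTT, 0.2 mg/mL BSA and 0.4 mg/ml salmon testes DNA. Antibodies against each partner (one per run) detected binding, and scanned fluorescence was regression-normalized. Binding z-scores use random background probes as reference.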

Point of comparison: CCTACTGGGCCATTCAGAGCTCATTGATCATATG, PBM binding z-score -0.224. Against it:
- CAAACTAGGACAAGAGGTCAAAGTCCGCTTCCCG — higher, 6.29
- GGAACAAGGGCAAAGTTGATAGCATCTGTCGACG — higher, 6.8
- ACTTACGGGTCAAAGAGGTTATAGCACGCGTATA — higher, 4.28
- CCGACTGGGGCATAAGGTTACCAGAAGCCAGCCC — higher, 2.93
- ACTATTAGTTGAGACGAGAGCAACCGATAGGTTG — higher, 0.081
- TCGAGTAGGTTAGTCAGGGCATTCAGCCAACATA — higher, 0.992
- TCGAGTAGGTGAGGGGCATTCAGAATGGCGTCGA — higher, 2.63
- ATATGTAGGTTAAGGTTCATTCAGGTTGGTTCGC — higher, 10.9
- AGAATGAGGTTATTCGTAGATCAGGGAAGAAAGT — higher, 1.2
- GCGACTGGGGCACAGCAGGTTACCATAAGGTTGG — higher, 0.859
- GGAACGCGGGCATTCGAGTTGATAGCATGGCGAT — lower, -0.624
- CCTACTGGGCTACGAAAGGTCATTGATTCAGTGA — higher, 3.64
- ACTTACCGGTCAACGAGGTTATAGCACGCGTATA — higher, 0.785
- CTCGAAAGGTCGTGCTCAGGTGAGGATACCAAAC — higher, 2.43
- GCTATGAGTTGAAAGGGCAACCGAATGATTCTCG — higher, 3.23
- ATTTGTAGGTTAAGGGTCATTCAGGTTGGTTCGC — higher, 12.1
- TATTGTAGATCAAGCAGGTTAAGAAAGCCTGAGT — higher, 0.218
- CGTCATAGTTCAACTAAGGTAACGTAAAGCACGC — higher, 1.56
- TGTCAAAGTTCAAAGGTAACCTAAGTATCCACAC — higher, 7.47
- CGTCCATGGTCAGAGAGGTCAGTGAATGCCGAGT — higher, 0.219
- ACTCGGAGGACAAAGGTCAGAGGTACGCCAGTGA — higher, 7.16
- CTCGAAAGGTCGGTTTAGGTGAGTATACGGATAA — higher, 0.683
- TAGCCTAGGTCATGGGGGCCAGTATAGTGTCGGC — higher, 3.11
- ATCTCTAGGTAAAAGTTCAGGGAATCCCGAGGAT — higher, 8.27
- CTCGAAAGGTCGTGCTCAGGTGTGTATACCAAAC — higher, 2.46
- ACTTACGGGTCGACGAGGTTATAGCACGCGTATA — higher, 0.729
- AGTCAAAGTTCTCTAGGTAACGTAAGATTCAGCT — higher, 0.81
- AGAATGCGGTTATACGTAGATCAGGGAAGAAAGT — higher, -0.139
- AGAATGAGGTTCAGATCAGGGAAACAGAATACAT — higher, 0.345
- CCTACTGGGCCATCAGGTCACTGATATCAACGTT — higher, 3.37
- CGTCCAAGGTCAGCAGGTTAGTGAAAGCGACGTG — higher, 1.88
- CGTCCAAGGTGAATGCTAGGTCAGTGAAAGCATT — higher, 0.352
- TGAATGAGGTTATAAGATCAGGGTACGTTGCAAA — higher, 1.23
- TCTGCTAGCTCAACGATGGTCAGCTAATCTGCTA — higher, 0.838
- TCTTGTAGATCAAGCGGGTTAAGAAAGCCTGAGT — higher, 1.81
- ATATGTAGGTTATTGGGTCATTCAGTTTGCGCAT — higher, 5.9
- ATCTCTAGGTAACCAGTTCAGTGAAAGAGAGGAC — higher, 0.873
- TCTTGTAGACCAAGCAGGTTAAGAAAGCCTGAGT — higher, 1.77
- AGAATGAGGTTATTAAGATCAAGGAATTGCGGTC — higher, 1.6
